Laboratory results as given in ChEMBL document CHEMBL4513154, “CO-ADD screening of Jain University (India) compounds”.
Entries with a potency or affinity are not part of this list.

What was measured:
Klebsiella pneumoniae = details: Concentration 32 ug.mL-1; ASSAY_TEST Inhibition of Bacterial Growth; detection method Absorption (OD600); MEDIA CAMHB; plate type 384well; NBS; CORNING #3640; time 18 hr
Candida albicans = details: 32 ug/mL
Cryptococcus neoformans = details: Concentration 32 ug.mL-1; ASSAY_TEST Inhibition of Fungal Growth; detection method Resazurin; Absorption (OD600-OD570); plate type 384well; NBS; CORNING #3640

Structure (SMILES) | Inhibition (Klebsiella pneumoniae) | Inhibition (Candida albicans) | Inhibition (Cryptococcus neoformans)
Cn1c(-c2cscn2)nc2cc(Cl)ccc21 | 8.32% | 0.35% | -39.47%
Nc1nc(Nc2ccccc2)sc1-c1nc2ccccc2c(=O)n1-c1ccc(Cl)cc1 | -25.33% | 3.54% | -43.66%
CC(C)c1ccc(Cn2c(-c3cscn3)nc3c(Cl)cccc32)cc1 | 2.02% | 2.25% | -5.86%
Nc1nc(Nc2ccccc2)sc1-c1nc2ccccc2c(=O)n1-c1ccccc1 | 11.02% | 6.03% | -28.85%
Cn1c(-c2cscn2)nc2c(Cl)cccc21 | -3.44% | 4.84% | -43.05%
N#Cc1ccccc1-c1ccc(Cn2c(-c3cscn3)nc3ccc(Cl)cc32)cc1 | 6.08% | 1.5% | -28.09%
N=C(Nc1ccccc1)c1cscn1 | -2.19% | 6.13% | 4.1%
N#Cc1ccccc1-c1ccc(Cn2c(-c3cscn3)nc3ccccc32)cc1 | 13.6% | 1.96% | -25.26%
Clc1ccc2nc(-c3cscn3)n(Cc3ccccc3)c2c1 | 10.47% | 0.38% | -41.97%
CCc1ccc(Nc2nc(N)c(-c3nc4ccccc4c(=O)n3-c3ccc(Cl)cc3)s2)cc1 | 12.28% | 0.52% | -34.77%
N#Cc1ccccc1-c1ccc(Cn2c(-c3cscn3)nc3c(Cl)cccc32)cc1 | -3.22% | 5.26% | -8.16%
N#Cc1ccccc1-c1ccc(Cn2c(-c3cscn3)nc3cc(Cl)ccc32)cc1 | 8% | -1.51% | -36.18%
CCc1ccc(-n2c(-c3sc(Nc4ccccc4)nc3N)nc3ccccc3c2=O)cc1 | -7.9% | 0.25% | -54.61%
CCc1ccc(Nc2nc(N)c(-c3nc4ccccc4c(=O)n3-c3ccccc3)s2)cc1 | 10.03% | 6% | -53.41%
Clc1cccc2c1nc(-c1cscn1)n2Cc1ccccc1 | 10.03% | 5.46% | -32.31%
Clc1ccc2c(c1)nc(-c1cscn1)n2Cc1ccccc1 | 12.29% | 1.89% | -24.56%
N=C(Nc1ccccc1Cl)c1cscn1 | 17.83% | 2.14% | -8.23%
Nc1nc(Nc2ccc(Cl)cc2)sc1-c1nc2ccccc2c(=O)n1-c1ccccc1 | 6.62% | 3.78% | -54.18%
Fc1cc(Cn2c(-c3cscn3)nc3c(Cl)cccc32)cc(C(F)(F)F)c1 | -0.75% | 3.24% | -8.45%
N#Cc1ccc(Cn2c(-c3cscn3)nc3c(Cl)cccc32)cc1 | -10.25% | 4.47% | -42.41%
O=[N+]([O-])c1ccc(Cn2c(-c3cscn3)nc3ccccc32)cc1 | 13.21% | 3.4% | -41.75%
CCc1ccc(Nc2nc(N)c(-c3nc4ccccc4c(=O)n3-c3ccc(CC)cc3)s2)cc1 | 12.46% | 3.1% | -48.5%
Clc1cccc2[nH]c(-c3cscn3)nc12 | 5.98% | 15% | -19.67%
